Measured values as given in the supplement of paper PMC11417369.
± gives the standard deviation of the averaged measurements. The full ranking holds about 25,000 sequences; the median of “ln(normalized median fluorescence intensity)” is about 10, and the highest 2% start at about 12. What follows is part of a selection rich in the highest values, with near analogues and random picks from the rest.

The sequences below were run on PfAP2-G AP2 domain (GST-tagged) (assay: gcPBM binding intensity (ln(normalized median fluorescence intensity)); higher = stronger DNA binding).
In short: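 In this array assay, P. falciparum DNA-binding domains with a GST tag, expressed in E. coli, were applied for 1 h to primer-extended double-stranded 36-bp intergenic genomic probes and negative controls on an Agilent 4 × 180k array. Bound protein was visualised with Alexa488 anti-GST antibody at 488 nm. Binding intensity is the highest Masliner-normalised natural-log median intensity across replicate spots of either probe orientation.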

Sequence	gcPBM binding intensity (ln)
TTTTAAAGAAAAAAATGTACAAAATTTTTATTTTAA [XGTACX_site1496]	10.6 ± 0.35
TGCTCTAATTTATATACACACAAATATGTACACATA [CACACA_site7845]	11.7 ± 1.2
AATTTTATTTAAAGTGCATGTAAAATTAAAACTTTT [TGCATGCA_site989]	10 ± 0.057
CATATATACGCATACACACACACACCCACACCCACA [CACACA_site1725]	10.6 ± 0.52
CTATTTTTTGTATAAACATGCATATAGTAGATATGG [TGCATGCA_site670]	10.1 ± 0.23
TAAAATTTTTTATTCACACAAATATAGTTATATATA [CACACA_site5348]	9.81 ± 0.16
TAAAACATATATACAAGTACACAAAGGATATATATA [XGTACX_site3710]	11.4 ± 0.95
AATGAAGACTTTTTTACACACTTCATATCTTATAGA [CACACA_site7046]	9.99 ± 0.028
ATAATTCCAAGAATTTCATATATCTGAATTTTAGGT [GTGCAC_negctrl_site283]	9.61 ± 0.2
TTAAGAAAAAAAAAAAGTACACACATATAATATATA [XGTACX_site6268]	11.6 ± 1
CGAATATATTCTAGACGTACTATATAATATATATAT [XGTACX_site4953]	11.1 ± 0.69
ATATATACTATAATAGTGCATTAAAAAAGTAAAAAT	10.2 ± 0.25
TTATGCATAAAAGGTGGTACTCCGTATATACATTCT [XGTACX_site4354]	11.4 ± 0.65
ATAATATATTTTTGTAGTACACTTCTGGTAATATCG [XGTACX_site2402]	11.7 ± 1
CAAATGGTAAATGAAAGTACAAATTGTTTTGATTAA [XGTACX_site1536]	10.8 ± 0.4
ATGTATATATATATATGTACATATTTTTTATATGTA [XGTACX_site441]	11.2 ± 0.81
CCATTTATTATTTGGGGTACATTTAATTAATATTTT [XGTACX_site5940]	11.5 ± 1
GTTCATAAAAATTTTTGTACCCATAAAATATTCCTC [XGTACX_site8611]	11.2 ± 0.65
TTATATATTTTTATGTGTACTTATATATATATATAT [XGTACX_site6211]	11.7 ± 1.1
ATTATAACACCTCCCCCCCTTTTTTTATGAAGACCA [CACACA_negctrl_site1043]	11.8 ± 0.86
GTACAAATGTTGTGTATATATACACACATACATATA [XGTACX_negctrl_site276]	10.9 ± 0.46
AGAATAAGAATTATTAGTACTTATAAATATTATATT [XGTACX_site7228]	10.9 ± 0.58
TTACATATTTTTTAACGTACATAAATATATATGTAT [XGTACX_site8406]	11.4 ± 0.79

Sequence	gcPBM binding intensity (ln)
AGTTATTTTAAATGTAGTACACAAAAGAAATATTAA [XGTACX_site4092]	11.6 ± 0.94
ATATATATAATTTAAAGTACATATTTAAGAATGAAA [XGTACX_site2238]	11.1 ± 0.67
CTTTATATATTTTATTGTACTTAAAAAAAAAAAAAA [XGTACX_site2134]	11.4 ± 1.1
TAAAAAAAAAAAAAAGTACACACTTATAAAATATTA [CACACA_site872]	11.6 ± 1
ACATAATAAAAATAAATTCATAAGTAAATAAATAAA [TGCATGCA_negctrl_site186]	9.88 ± 0.24
ACAAAATTTACAAAATGTACAAAGTATGTGTTTTAT [XGTACX_site6462]	10.7 ± 0.36
ACTTTGCGTTAAAAGAGTACATAATATTTTTTTTTT [XGTACX_site7533]	11.2 ± 0.73
TAATTTATAAATATAATATTTATGTATATGATGTTT [CACACA_negctrl_site464]	9.795 ± 0.078
ATATATATATATTTATGTACATATACATAATGTATA [XGTACX_site6387]	11.2 ± 0.76
AGATAAAAAAAGTACACACACACATATATTTATATA [CACACA_site7437]	11.8 ± 1.2
AATTATTTTAAATATTGTACTATTACAGAATGGTGT [XGTACX_site5693]	11 ± 0.56
ATAACCACATAAAATATAATTATATATATATATATA [CACACA_negctrl_site603]	9.87 ± 0.26
TTAAATGAAAAAATATGTACGTATAATAAGAAATAT [XGTACX_site6619]	11.6 ± 0.87
ATATATAATTTTTGCTGTACACAAAATATTAATTTA [XGTACX_site2057]	11.5 ± 0.86
GCTTCTTAATATCATACACACATAGATATATTTATA [CACACA_site5676]	9.925 ± 0.078
TCTTTGTACTTTCACATGTACACCCAAATGGAAATT [CACACA_negctrl_site1442]	11.8 ± 0.87
AATGATTTTGATTAACGTACGTACAAATATATATAT [XGTACX_site6604]	11.5 ± 0.82
TATATATATACATACGTACACACAAATATTAAAATA [CACACA_site1950]	11.8 ± 1.2
TAAAATAAAAAAGTAGTACACACTTCACGATATTTT [CACACA_site3896]	11.6 ± 0.91
CCGCCATTGTACCATCCACACACATATATATATGTA [CACACA_site8866]	10.9 ± 0.45
TAAAAATAGTATACAACACACGAGGGAAAATAAAGT [CACACA_site3837]	10.34 ± 0.099
ATAAATTGTTCTTTTTGTGTAAACAGAATATTAAAA [CACACA_negctrl_site1022]	10.1 ± 0.21
CATATATATTTTATTTGTACGTATAAAAAAACAAAA [XGTACX_site4253]	11.5 ± 1.1

Sequence	gcPBM binding intensity (ln)
AATATATAAACACGTACACACACATATATGTATATA [CACACA_site9168]	11.6 ± 1
TACATACACGGACACACACACATATATATATATATA [CACACA_site5883]	11.3 ± 0.88
TGTATGATTATGTTGTGTACGTAAAATATGAAAAAT [XGTACX_site1720]	11.5 ± 0.89
AATTTTGAGATGTGGTGTACACAAAATTAGTTAGAC [XGTACX_site7033]	11.7 ± 0.98
GAATATATATTCATATGTACACAATTTATGTATTAT [XGTACX_site4719]	11.4 ± 0.79
TTTTCTTACATGAGTGTACACACTTTTTTTCAGAAA [CACACA_site70]	11.6 ± 0.91
GGTAGTTATTATCTCCGTACTTATAAAGAAAAAAGG [XGTACX_site4674]	10.9 ± 0.63
GAATGGACGTTAGGGGGTACGTATAAAATTTATCAA [XGTACX_site683]	11.7 ± 0.81
AGATAAGATATATACACACACATAAATACGTACAAA [CACACA_site6639]	11.6 ± 0.78
ATAACACAAAAAGGGGGTACAATAAAAAAAAAAAAA [XGTACX_site1652]	11.5 ± 0.98
GTATATATGTATATGTGTACATATATTTTATAATAT [XGTACX_site5703]	11.3 ± 0.79
TATTCGTGCAATAGTAGTACACTTAAAAATTATTCA [XGTACX_site269]	11.6 ± 1.1
TATAATATAAAAATGAGTACATAGATAATAATATTT [XGTACX_site2376]	11.3 ± 0.74
TTATATTTTTTAATTACACACAATTTTTATAAATAT [CACACA_site4148]	9.985 ± 0.021
TATTTTTCCATTGGGGGTACATGTGTTATATTTATT [XGTACX_site5914]	11.7 ± 0.88
GAACCGTTTTTATGTAGTACATATGTATATATATAT [XGTACX_site1577]	11.6 ± 1.1
GTTAAAATAATATGGTGTACAAATATATAAGTTCAT [XGTACX_site3262]	11.4 ± 0.79
TGTTTACACTTTTTTTGTACACATAATTTTATTTGA [XGTACX_site3760]	11.3 ± 0.81
CATGTGCATATTAAATGTACATATATACATATATAC [XGTACX_site857]	10.9 ± 0.58
TCTTAAAATCGGAAATGAAATAAAGTTTACAATATG [TGCATGCA_negctrl_site553]	9.87 ± 0.071
AATTTTTTAAATGTGTGTACATATTATTTAAATAAT [XGTACX_site5967]	11.5 ± 0.73
ATAAAACAAATGAGTACACACACATAAAAATTGAAA [CACACA_site7949]	11.6 ± 1.2
ATAAATAAATTTATACGTACACATAATATATATATA [XGTACX_site4634]	11.6 ± 0.89

Sequence	gcPBM binding intensity (ln)
GATTATTATTATAAGGGTACAAATATTTAATAAAAA [XGTACX_site7144]	11 ± 0.57
TAAGTCATATAAATGTGTACATAAAAAAAAAAAATG [XGTACX_site1645]	11.6 ± 1
TCTTGAAAAAGAATCAATCGGTCGACAAAAAAAAAA [CACACA_negctrl_site1099]	10.4 ± 0.24
TATTTGTGCCAAAAATGAAAAAGTTTGTATAAAACC [CACACA_negctrl_site1406]	10.1 ± 0.17
TAAAAAAAAATAAAAAGTACATATATATATATATAT [XGTACX_site1155]	11.1 ± 0.86
AAATGTTAATAAAGGTGTACACAAAATAAAAAAAAT [XGTACX_site463]	11.7 ± 0.71
AAAAATTTAAGTGGGGGTACATTTTTTTAACACCTT [XGTACX_site1093]	11.6 ± 0.66
TTTTCATTTTTTTTTTTTTTTTTTTTTCTTTTTTTT [CACACA_negctrl_site1312]	9.52 ± 0.099
ATAAAATATAAAAAAAGTACAAAAAAAAAAAAAAAA [XGTACX_site6657]	11.2 ± 1.1
AAAAAAATAATAAAATGTACAAATAAACACATAAAG [XGTACX_site5102]	10.8 ± 0.39
TTAATGAAATATTATACACACAAAAAAATAATTTTA [CACACA_site4231]	9.915 ± 0.092
ACACATACAACGTGGTGTACAAATAATTATAATCAA [XGTACX_site2287]	11.1 ± 0.4
TGTTAATAAAGGTGTACACAAAATAAAAAAAATTAT [CACACA_site4288]	11.7 ± 0.92
TTTTTTTTTTTTTTTTTTTTTTTATGTTCTTAAAAA [GTGCAC_negctrl_site62]	9.56 ± 0.35
AATAAATAAATAAATAAAACAAAGGGATTACATACA [TGCATGCA_negctrl_site513]	9.84 ± 0.11
TTGTTTAAGTCACGAACACACATATATCATCAATTT [CACACA_site986]	10.11 ± 0.071
ATATATATGGATGGACGTACGTATGTATGTAATTTC [XGTACX_site4135]	11.3 ± 0.64
GTATATTAATAAACATGTACACAATTTATTTATATT [XGTACX_site1012]	11.5 ± 0.98
TAATTGTACGCCAATACACACAGAATTAGAATGTAG [CACACA_site102]	11.8 ± 1.3
AACCATAAAAAGTGTACACATATAAAAAATATGGAA [CACACA_site4199]	11.7 ± 1.1
